Compound activity deposited in PubChem by National Center for Advancing Translational Sciences (NCATS).
LmPK inh: blocks Leishmania mexicana pyruvate kinase activity | Q27686 | purified LmPK, Kinase-Glo ATP luminescence, 1 h | Potency, µM (series often up to 57.5 µM), hits mostly inhibitors | 290,000 compounds, 0.37% hits
Target sequence (Q27686 whole entry, looked up): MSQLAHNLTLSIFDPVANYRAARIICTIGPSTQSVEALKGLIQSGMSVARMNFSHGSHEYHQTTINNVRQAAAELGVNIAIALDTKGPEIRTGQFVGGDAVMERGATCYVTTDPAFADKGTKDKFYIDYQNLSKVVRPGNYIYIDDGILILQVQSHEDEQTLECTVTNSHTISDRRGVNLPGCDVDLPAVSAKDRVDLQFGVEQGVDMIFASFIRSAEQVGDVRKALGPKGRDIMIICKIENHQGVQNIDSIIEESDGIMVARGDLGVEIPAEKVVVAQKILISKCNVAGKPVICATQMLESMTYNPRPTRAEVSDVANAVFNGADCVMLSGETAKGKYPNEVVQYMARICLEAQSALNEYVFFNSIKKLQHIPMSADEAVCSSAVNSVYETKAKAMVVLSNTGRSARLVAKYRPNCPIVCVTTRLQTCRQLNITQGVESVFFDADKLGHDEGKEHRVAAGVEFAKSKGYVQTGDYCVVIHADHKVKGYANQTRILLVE
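Purified LmPK (0.1 nM) with 0.5 mM PEP and 0.1 mM ADP in imidazole buffer pH 7.2 with MgCl2/KCl, 1 h at room temperature. ATP formed was read by luciferase luminescence and normalized to no-enzyme and uninhibited controls.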
Shiga inhibitor: Shiga toxin inhibition; inhibition, % at 38.7 µM; Vero cells, Shiga toxin protein synthesis inhibition reporter; 290,000 compounds, 9.2% hits; in the data active = inhibition mostly above about 28%, no sharp cut-off; inactive = mostly below about 43%
Pf growth 48h: P. falciparum growth inhibition at 48 hours (one generation); P. falciparum luciferase growth in erythrocytes, 48 h; Potency, µM (doses to about 28.7 µM), usual class: inhibitors; 310,000 compounds, 5.9% hits; AID 504832
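Firefly luciferase activity from engineered P. falciparum reports growth; inhibitors lower the luminescent signal. Cultures contained 2% hematocrit erythrocytes at 0.1% final parasitemia.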
Pf growth 96h: P. falciparum growth inhibition at 96 hours; Potency, µM (top dose mostly 28.7 µM), actives largely listed as inhibitors; 320,000 compounds, 6.9% hits; P. falciparum luciferase reporter growth, 96 h
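Two parasite generations (96 h, 37 C, 5% CO2) of compound exposure in infected erythrocytes (0.05% parasitemia, 2% hematocrit). Luciferase-reporter P. falciparum; decreased luminescence indicates inhibited growth, aimed at apicoplast-acting delayed death.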
Cycloheximide cs: counter-screen for Shiga toxin inhibitors: cycloheximide protein synthesis inhibition; cell reporter, cycloheximide protein synthesis inhibition counterscreen; max response, %; 300,000 compounds, 12% hits; AID 2314; in the data active = max response mostly above about 13%, no sharp cut-off; inactive = mostly below about 14%; note: read at 38.3 µM for the half of the compounds with a filed dose
Hits are given with their value; - = inactive; ? = inconclusive; . = no result given; [ ] = remark or other dose. Hits are enriched below; roughly 22% of the tested compounds scored in any of these assays. Unless noted, calls come from the whole dose curve; as a rule, active = well fitted inhibition curve with a large enough effect; inconclusive = small, poorly fitted or top-dose-only effect, or another doubt; inactive = no such curve, though single readings can be large or run the other way.

SMILES	LmPK inh	Shiga inhibitor	Pf growth 48h	Pf growth 96h	Cycloheximide cs
CC(NC(=O)C1CCCN1C(=O)CN)C(=O)O (configuration not stated)	.	-	.	.	-
COc1ccc(N(C(=O)c2ccco2)C(C(=O)NC2CCCC2)c2ccncc2)cc1 (configuration not stated)	-	-	-	-	-
COc1ccc(N2CCN(CCN3C(=O)c4ccccc4C3=O)CC2)cc1	-	-	-	-	-
CCCNC(=O)Cn1cnc2sc(C(=O)N3CCN(CCC)CC3)c(C)c2c1=O	-	-	-	0.37µM	-
O=c1ccc2cc3c(-c4ccccc4)coc3cc2o1	-	-	-	-	-
CCOc1ccc(CCNC(=O)COC(=O)c2ccc(C)s2)cc1OCC	-	-	-	10.4µM	-
Cc1cccc(OC(C)C(=O)N2CCN(Cc3ccc4c(c3)OCO4)CC2)c1 (configuration not stated)	-	-	-	-	-
CN(C)C(CNC(=O)c1ccc(NS(=O)(=O)c2ccc3[nH]c(=O)[nH]c3c2)cc1)c1ccccc1 (configuration not stated)	.	.	?	-	.
COc1ccc2cc3c(N)c(C(=O)N4CCCC4)sc3nc2c1	-	101	-	-	69
Cc1ccc(NC2=C(NC(=O)c3ccccc3)C(=O)c3ccccc3C2=O)cc1Cl	7.1µM	-	0.29µM	?	-
Cc1cc(C(=O)NCc2cccnc2)no1	-	-	-	.	-
Cc1nc(CCNC(=O)C2CCC(=O)N(CCc3cccc(F)c3)C2)sc1C (configuration not stated)	-	-	-	14.7µM	-
Cc1ccc(-c2cnn(-c3cccc(C(F)(F)F)c3)c2N)cc1	-	89	-	-	41
COc1ccc(C(=O)C(C)Sc2nnc(C3CC3)n2C2CC2)cc1 (configuration not stated)	.	.	-	-	.
COc1ccc(Cn2nnnc2C(c2cc3ccc(OC)cc3[nH]c2=O)N2CCCCCC2)cc1 (configuration not stated)	-	-	9.3µM	-	-
O=C1OCC(CO)(CO)N=C1NNc1ccccc1[N+](=O)[O-]	-	58	?	?	43
Cc1ccc(NC(=O)C(=O)NCCN2CCN(S(C)(=O)=O)CC2)cc1C	-	-	-	-	-
Cc1cccc(/C=N/NC(=O)NC2CCCCC2)c1	-	69	-	?	39
CC(c1ccccc1)C1CC(=O)N(c2cc(Cl)ccn2)C1=O (configuration not stated)	-	-	-	-	-
COc1ccc(CN2CCN(CCc3ccccc3)C(CCO)C2)cc1Cn1cncn1 (configuration not stated)	-	-	5.2µM	?	-
O=C(OCC#CCSc1nnc(-c2ccncc2)o1)c1cccs1	-	-	-	12µM	-
CC(C)(C)NCc1cc(Cl)ccc1OCc1cccs1	-	-	?	9.28µM	-
Cc1cc(CN2CCCCC2C(=O)Nc2ccc(Oc3cccnc3)cc2)oc1C (configuration not stated)	-	43	?	?	21
COc1ccc(N(C)S(=O)(=O)c2cccc(C(=O)NC3CCC(C)CC3)c2)cc1 (configuration not stated)	-	-	-	?	16
COc1cc(C(=O)NCCOc2cc(C)cc(C)c2)cc(OC)c1OC	-	-	?	-	-
SMILES	LmPK inh	Shiga inhibitor	Pf growth 48h	Pf growth 96h	Cycloheximide cs
CCCN(C(=O)CCSc1ccc(F)cc1)c1c(N)n(Cc2ccccc2)c(=O)[nH]c1=O	-	-	11.7µM	4.65µM	-
CC1CN(C(=S)Nc2cccc(Cl)c2)CC(C)O1 (configuration not stated)	-	-	-	?	-
NC(=O)NC(=O)C(c1ccccc1)N1CCN(S(=O)(=O)Cc2ccccc2)CC1 (configuration not stated)	.	.	-	-	.
Cc1nc(SCC(=O)Nc2nc3ccccc3s2)c(C#N)c(C)c1C	-	-	-	?	29
CC(C(=O)NC1CCCC1)N(C(=O)c1ccc(-c2ccccc2)[nH]1)c1ccccc1F (configuration not stated)	-	-	13.1µM	?	-
CCCC(=O)N(Cc1cc(=O)[nH]c2ccccc12)c1ccc(C)cc1C	-	-	?	?	-
CC1(OC(=O)CCc2ccccc2)C(=O)C=C2C=C(c3ccc(C#N)cc3)N(CCc3c[nH]c4ccccc34)C=C2C1=O (configuration not stated)	-[11.5 µM]	-	12µM	?	-
Cc1cc(Cl)ccc1OCc1cn2cccnc2n1	-	84	-	-	51
COc1ccc(CN2C(=O)c3cccnc3C2=O)cc1S(=O)(=O)N(C)c1ccc(C)cc1	-	-	-	-	-
CCc1c(C)nc(SCc2ccccn2)[nH]c1=O	-	-	-	-	-
COc1ccc(CCn2c(=N)c(S(=O)(=O)c3ccc(C)cc3)cc3c(=O)n4ccccc4nc32)cc1	-	-	5.2µM	3.7µM	-
CCCSC1=C(C#N)C(c2cccnc2)C(C(=O)OCC)=C(c2ccccc2)N1 (configuration not stated)	-	-	?	?	-
CCOC(=O)[C@H]1[C@H]2COc3ccc(OC)cc3[C@@H]2N2C(=O)CN(CC3CCCO3)C(=O)[C@@]12C (some centres not stated)	.	.	-	?	.
Cc1ccc2nc(-c3ccc(Br)o3)oc(=O)c2c1	-	-	-	.	-
Cc1cc(C)cc(NC(=O)C2(c3ccccc3)CC2(Cl)Cl)c1 (configuration not stated)	-	-	4.7µM	2.3µM	-
COc1ccc(/C=N/N(CCC(=O)NC(C)(C)C)C2=NS(=O)(=O)c3ccccc32)cc1	-	-	6.6µM	-	-
Cc1ccccc1NC(=S)NCCc1ccccc1	-	-	-	-	15
Cc1cc(Sc2nc(N(C)C)nc(N(C)C)n2)nc(Cl)n1	-	-	-	-	-
CCOC(=O)C1(Cc2ccccc2)CCCN(Cc2ccncc2)C1 (configuration not stated)	-	-	9.3µM	-	-
Cc1nc(N2CCCC2)c2nnn(Cc3ccccc3Cl)c2n1	-	-	-	-	-
Cc1ccc2c(c1)N=C(c1ccc(Cl)cc1)CO2	?	56	.	-	53
COc1ccc(CN2C(=O)c3ccccc3C2C(=O)NCCc2ccccc2)c(OC)c1 (configuration not stated)	-	-	?	8.3µM	-
CCN(CC)CCCn1c2c(c(SCC(=O)Nc3nc4ccccc4s3)nc1=O)CCC2	.	.	?	13.1µM	.
Cc1ccccc1NC(=O)CN1C(=O)NC(C)(CCc2ccccc2)C1=O (configuration not stated)	-	-	13µM	-	-
CC1CC(C)CN(CCOc2ccc(Cl)cc2Cl)C1 (configuration not stated)	-	-	10µM	?	-
O=C(C(=O)N1CCN(Cc2ccc3c(c2)OCO3)CC1)c1c[nH]c2ccccc12	-	-	?	?	-
Cc1nn(C)c(C)c1C(C)NC(=O)c1cc(COc2cncc(Cl)c2)on1 (configuration not stated)	-	-	?	-	-
CC1(Cn2ccnn2)[C@H](C(=O)O)N2C(=O)C[C@H]2S1(=O)=O (some centres not stated)	.	-	-	-	-
